From PubChem BioAssay AID488789 (Broad Institute, 2010)
Potency and affinity values are given separately. Results filed as inconclusive are left out. A call without a number means that no potency is given here. The source made the active and inactive calls.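 How the source made its calls: active means samples whose fitted half-maximal inhibition concentration is no more than ten times the top valid dose tested; inconclusive means flat response between -70 and -30, or invalid curve fit; inactive means flat within 30 of zero, potency above limit, or signal rising.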

Target: Trypsin (Sus scrofa) (UniProt P00761)
Assay: trypsin protease activity blockade – biochemical, quenched peptide fluorescence, cherry-pick, selectivity assay for Rce1 protease inhibitor project, dose response (AID 488789);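 further: more negative means stronger trypsin inhibition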
Details: porcine trypsin, quenched peptide cleavage fluorescence; series mostly up to 10 µM

Sequence of Trypsin (Sus scrofa) (P00761 whole entry, looked up): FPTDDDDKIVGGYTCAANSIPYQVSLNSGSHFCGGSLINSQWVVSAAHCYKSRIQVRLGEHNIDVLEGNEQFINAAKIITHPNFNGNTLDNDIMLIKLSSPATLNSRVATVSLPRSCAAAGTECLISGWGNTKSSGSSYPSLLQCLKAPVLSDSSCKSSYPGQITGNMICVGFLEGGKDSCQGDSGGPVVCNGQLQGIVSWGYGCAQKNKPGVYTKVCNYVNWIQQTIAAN

| Structure (SMILES) | outcome |
| --- | --- |
| Cc1cccc(OCCN2C(=O)C(=O)c3cc(C)ccc32)c1 | inactive |
| COc1ccc(-c2c(C)oc3c(CN4CCN(C)CC4)c(O)ccc3c2=O)cc1 | inactive |
| COc1ccc(-n2nc(C(=O)NCC(=O)N3CCC(C)CC3)c3ccccc3c2=O)cc1 | inactive |
| Cc1nn(CCC(=O)O)c2nc(-c3cccnc3)cc(C(F)(F)F)c12 | inactive |
| O=C(CN(C1CCCCC1)C1CCCCC1)N1CCc2ccccc2C1 | inactive |
| CCOc1ccccc1CNC(=O)c1cc2occc2n1C | inactive |
| Cc1ccc(-c2nc(CN3CCCCC3)cc(CN3CCCCC3)c2O)cc1 | inactive |
| CCCN(CCC)CCNC(=O)c1cc2c(-c3ccc(Cl)cc3)nn(C)c2s1 | inactive |
| Cc1ccc(OCCN2C(=O)C(=O)c3cc(C)ccc32)cc1 | inactive |
| Cc1ccc(OCCn2c3ccccc3n3nc(C)c(=O)nc23)cc1 | inactive |
| C/C(CC1(O)C(=O)Nc2ccccc21)=N\O (configuration not stated) | inactive |
| CCCCN(C)CCNC(=O)c1cc2c(-c3cccc(OC)c3)nn(C)c2s1 | inactive |
| COc1ccccc1NC(=O)CN(c1ccc(C23CC4CC(CC(C4)C2)C3)cc1)S(C)(=O)=O | inactive |
| COC(=O)Cn1c(CCC(=O)O)ccc1-c1ccccc1 | inactive |
| CC(=O)NC(Cc1c[nH]c2ccccc12)C(=O)O (configuration not stated) | inactive |
| Cc1cc2cc(C(=O)N3CCc4c([nH]c5ccccc45)C3c3ccccn3)ccc2o1 (configuration not stated) | inactive |
| C=C(C)CSc1nc2sc3c(c2c(=O)n1-c1ccc(OC)cc1)CCN(C)C3 | inactive |
| O=C(COC(=O)c1ccccc1Cc1ccccc1)NC1CCS(=O)(=O)C1 (configuration not stated) | inactive |
| COc1ccccc1-c1nnc2sc(-c3ccc(N(C)C)cc3)nn12 | inactive |

| Structure (SMILES) | outcome |
| --- | --- |
| Cc1ccc2c(c1)sc[n+]2Cc1ccccc1 | inactive |
| O=C(C(Cc1ccccc1)N1C(=O)c2ccccc2C1=O)N1c2ccccc2CCc2ccccc21 (configuration not stated) | inactive |
| NC(=NCCCCCCN=C(N)/N=C(\N)Nc1ccc(Cl)cc1)/N=C(\N)Nc1ccc(Cl)cc1 | inactive |
| CCOc1cccc(-c2nn(-c3ccccc3)cc2/C=C(/C#N)C(=O)NCCCn2ccnc2)c1 | inactive |
| Cc1nc(N2CCOCC2)c2c(C)c(C(=O)Nc3ccccc3C(F)(F)F)sc2n1 | inactive |
| CCOc1ccc(-c2c(C(=O)N/N=C/c3cccs3)nnn2-c2nonc2N)cc1 | inactive |
| O=C1CCCC(O)=C1N=Nc1ccc2ncsc2c1 | inactive |
| Cc1ccc(S(=O)(=O)Nc2ccccc2C(=O)NCC2CCCO2)cc1 (configuration not stated) | inactive |
| C/C(CC(=O)NCc1ccco1)=N\NC(=O)c1ccc([N+](=O)[O-])cc1Cl | inactive |
| CCOc1ccc(N(Cc2ccc(OC)cc2)C(=O)c2ccco2)cc1 | inactive |
| COCc1cc(C)n(CC(=O)NCc2ccccc2)c(=O)c1C#N | inactive |
| Oc1c(N=NC(=S)Nc2ccccc2F)c2ccccc2n1Cc1ccccc1Cl | inactive |
| CC(C)c1cccc(OCC(=O)Nc2ccc(S(=O)(=O)Nc3ccccn3)cc2)c1 | inactive |
| CC(C)c1c(C(=O)N/N=C/c2ccsc2)nnn1-c1nonc1N | inactive |
| CCCOc1ccccc1C(=O)NCCCC(=O)O | inactive |
| COCc1c(C(=O)N/N=C/C2CC=CCC2)nnn1-c1nonc1N (configuration not stated) | inactive |
| CCOc1cccc(-c2c(C(=O)N/N=C/c3c(F)cccc3Cl)nnn2-c2nonc2N)c1 | inactive |
| CCn1c(COc2cccc(C)c2)nnc1SCC(=O)NC1CCCC1 | inactive |
